# MCF10A rerep = inducers of DNA re-replication in MCF 10A breast cells; 2.9% of 350,000 active; AID 624296; Potency, µM (titrated, usually from 46.1 µM), actives largely listed as activators; MCF 10A DNA re-replication, Hoechst nuclear intensity, 48 h; also: nearly all actives have a fitted effect of over 50% in size
# Vif-A3F inh = inhibitors of Vif-A3F interaction; HeLa A3F-eYFP + Vif (tagged APOBEC3F with the HIV-1 protein that degrades it), YFP fluorescence increase; Potency, µM (titrated, usually from 46.1 µM); 0.2% of 390,000 active; also: nearly all actives have a fitted effect of over 65% in size
#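 Fluorescence increase (Ex 488/Em 500-530) after overnight compound treatment at 37 deg C flags inhibition of Vif-driven A3F-eYFP loss in stable HeLa A3F-eYFP/Vif cells seeded overnight beforehand.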
# SW480 rerep = DNA re-replication induction in SW480 cells; SW480 DNA re-replication, Hoechst DNA content imaging, 48 h; Potency, µM (highest dose often 46.1 µM), most hits filed as activators; 1.8% of 340,000 active; also: nearly all actives have a fitted effect of over 55% in size
#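 Image-based DNA-content assay: after two days of treatment, nuclei were labelled with the DNA dye Hoechst and imaged, and hits were compounds raising the count of nuclei showing high fluorescence intensity.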
# Vif-APOBEC3G blk = blocks the Vif interaction with human APOBEC3G; Q9HC16; HeLa A3G-eYFP + Vif (tagged APOBEC3G with the HIV-1 protein that degrades it), YFP fluorescence, overnight; Potency, µM (titrated, usually from 46.1 µM), hits mostly inhibitors; 0.076% of 410,000 active; AID 602310; also: nearly all actives have a fitted effect of over 60% in size
# Target sequence (Q9HC16 whole entry, looked up): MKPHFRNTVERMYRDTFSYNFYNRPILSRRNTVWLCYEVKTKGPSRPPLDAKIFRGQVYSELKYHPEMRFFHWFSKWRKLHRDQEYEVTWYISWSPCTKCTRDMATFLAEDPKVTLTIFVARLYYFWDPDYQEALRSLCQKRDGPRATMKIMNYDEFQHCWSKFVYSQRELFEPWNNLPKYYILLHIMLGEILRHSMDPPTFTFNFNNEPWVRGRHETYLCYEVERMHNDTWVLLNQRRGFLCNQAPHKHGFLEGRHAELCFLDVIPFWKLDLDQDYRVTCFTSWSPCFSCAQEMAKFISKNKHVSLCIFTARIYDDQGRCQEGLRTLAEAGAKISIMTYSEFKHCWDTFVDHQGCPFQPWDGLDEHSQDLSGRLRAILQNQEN
#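 Read-out is eYFP fluorescence (Ex 488/Em 500-530) from Vif-expressing HeLa A3G-eYFP cells; more signal means A3G escaped Vif-mediated degradation. Cells plated overnight, compound pinned in, incubated overnight at 37 deg C.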
# IL1B secr inh = inflammasome signaling inhibition, IL-1 beta readout | THP-1 LPS/ATP IL-1B secretion, AlphaLISA, 16 h; active compounds read low | activity change, % at 57.5 µM | 4.7% of 360,000 active; in the data active = activity change below about -50%; inconclusive = mostly about -30% to -49%
#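 Secreted IL-1B measured by AlphaLISA bead assay after 16 h compound exposure of THP-1 cells; compounds (final up to 57.5 uM) added 1 h before LPS (250 ng/mL) and ATP (1.25 mM) stimulation; lower signal means less secretion.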
# Giardia kill = kills Giardia lamblia; Giardia lamblia trophozoite viability; activity change, % at 7.66 µM, hits read low; 0.15% of 340,000 active; in the data active = activity change below about -80%; inconclusive = between about -30% and that limit;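 also: parasites exposed to compound for two days anaerobically before the ATP read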
#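 Killing of trophozoites was scored by loss of ATP luminescence after a 48 hrs anaerobic exposure to compounds at 37 deg C, using 100 cells per well.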
# A number is an active result; – = inactive; ? = inconclusive; · = not tested or not shown. Only some compounds are listed: those with a hit (about 6.9% of all), similar ones and a draw of the others. Unless noted, calls follow the shape of the dose curve; as a rule, active = well fitted curve in the direction sought with a large enough effect; inconclusive = small, poorly fitted or top-dose-only effect, or another doubt; inactive = no such curve, though single readings can be large; an effect the other way counts as inactive or inconclusive.
SMILES,MCF10A rerep,Vif-A3F inh,SW480 rerep,Vif-APOBEC3G blk,IL1B secr inh,Giardia kill
Nc1ccc(C=C2C=Cc3ccccc32)cc1,–,–,–,–,-74,–
CCc1cccc(NC(=O)Cn2c(=O)n(CC3CCC(C(=O)NCCc4ccccc4)CC3)c(=O)c3ccccc32)c1 (centres undefined),·,–,·,–,·,·
CCC(C)NC(=O)c1ccc2c(c1)N=C(C)c1cc(C)ccc1S2 (centres undefined),·,–,·,?,·,·
CC1CC(C)CN(C(=O)C(NS(=O)(=O)c2ccc(Br)s2)c2ccccc2)C1 (centres undefined),16µM,–,–,–,–,–
CCN(CC)CCNC(=O)c1ccc(NC(=O)c2cccc(S(=O)(=O)N3CCc4ccccc43)c2)cc1,?,?,–,?,-85,–
O=C(NCc1ccccc1)C(c1ccco1)N1CCN(c2ccccc2F)CC1 (centres undefined),·,·,·,·,-59,·
CCN1CCN(c2ccc(S(=O)(=O)N3CCOCC3)cc2NC(=O)c2cccc([N+](=O)[O-])c2)CC1,–,–,–,–,–,–
Cc1ccc(C(=O)n2nc(C)c(S(=O)(=O)N3CCOCC3)c2C)cc1,·,–,·,–,·,·
Cc1ccc(C(=O)/C=C/c2cn(CC(O)CN3CCc4ccccc43)c3ccccc23)cc1 (centres undefined),·,–,·,–,·,·
CCNc1nc(NCC)nc(N/N=C/c2ccc(N(C)C)cc2)n1,–,?,?,–,–,–
Cc1cc(C(=O)N2CCC(C(N)=O)CC2)c(C)o1,–,–,16.4µM,–,–,–
O=C1CC(N2C(=O)/C(=C/C=C/c3ccccc3)SC2=S)C(=O)N1c1ccccc1 (centres undefined),4.6µM,?,–,–,?,–
O=S(=O)(NCCc1csc2nc(-c3ccccc3)nn12)c1ccc(Oc2ccccc2)cc1,·,–,·,–,·,·
CC1(C)Cc2c(c(N3CCCC3)nc3sc(C(=O)Nc4ccccc4)c(N)c23)CO1,2.9µM,–,?,–,?,–
CCOc1cccc2sc(NC(=O)CCS(=O)(=O)c3ccccc3)nc12,21µM,–,21µM,?,–,–
COc1c(/C=N/Nc2nc(N3CCCCC3)nc(N3CCCCC3)n2)cccc1[N+](=O)[O-],–,–,–,–,–,–
O=C(COc1cccc(Oc2ccccc2)c1)Nc1ccc(SC(F)F)cc1,0.73µM,–,7.3µM,–,–,–
Cn1c(-c2ccccc2)n[nH]c1=S,–,–,–,–,–,–
COc1cc(C(=O)Nc2ccc3c(c2)ncn3C)cc(OC)c1OC,3.7µM,–,?,?,–,–
COc1ccc(CC(=O)Nc2cccc(-c3nnc(-c4ccccc4)o3)c2)cc1OC,21µM,–,–,–,-72,–
O=C(CSC1=NCCS1)c1ccc(Cl)cc1,–,–,–,–,–,–
O=C(CSc1nc2ccc(NC(=O)c3ccccc3C(=O)O)cc2s1)Nc1ccc(F)c([N+](=O)[O-])c1,–,–,–,–,-60.7,–
Cc1ccccc1NCC(=O)N/N=C\c1ccc2c(c1)OCO2,–,–,–,–,–,–
COc1ccc(CCNC(=O)COC(=O)CNS(=O)(=O)c2ccc(SC)c([N+](=O)[O-])c2)cc1,?,–,?,–,–,–
CCOC(=O)c1sc(NC(=O)c2cccs2)cc1C,–,–,–,–,?,–
SMILES,MCF10A rerep,Vif-A3F inh,SW480 rerep,Vif-APOBEC3G blk,IL1B secr inh,Giardia kill
CCCN1CNc2c(c(=O)[nH]c(=S)n2CCc2cc(Cl)cc(Cl)c2)C1,·,·,·,·,·,–
c1ccc(CNc2ccc3c(c2)ncn3C2CCCCC2)nc1,21µM,–,23µM,–,–,–
COc1cccc(-c2ccc(NC(=O)C3CCCN(Cc4ccco4)C3)cc2)c1 (centres undefined),?,–,–,–,-80,–
CCOc1ccc(-n2c(SC(C)C(=O)OC)nc3c([nH]c4ccccc43)c2=O)cc1 (centres undefined),·,–,·,–,·,·
CC(C)(CO)NCC(O)COc1ccc2c(c1)CCC2 (centres undefined),–,–,–,–,–,–
Cc1ccc(CNC(=O)c2cn(C3CCCCC3)c(=O)c3c2c2ccccc2n3C)o1,?,–,?,–,-86,–
Cc1ccc(OCc2ccc(C(=O)Nc3nc4ccccc4n3Cc3ccccc3)o2)c([N+](=O)[O-])c1,12.6µM,–,?,–,–,–
CC1=C(C#N)C(c2cccnc2)C2=C(N1)c1ccccc1C2=O (centres undefined),–,–,–,–,–,–
CCOc1ccc(Nc2nc(-c3cccc(Cl)c3)c3c(n2)-c2ccccc2OC3)cc1,·,–,·,–,·,·
CC(C)(C)NC(=O)CN(Cc1cccs1)C(=O)CN1C(=O)C(=O)c2ccccc21,2.06µM,–,?,–,–,–
COc1ccc2cc(CN(Cc3ccco3)Cc3nnnn3C3CCCCC3)c(=O)[nH]c2c1,–,–,?,–,-51,–
Cc1onc(-c2c(F)cccc2Cl)c1C(=O)O/N=C(\N)c1ccc([N+](=O)[O-])o1,?,–,–,22µM,·,–
CC(=O)N1CCSc2ccc(S(=O)(=O)NCCc3cccc(C)c3)cc21,–,–,–,–,-80,–
CCOc1ccc(NC(=O)CCC(=O)NNC(=O)Nc2cccc(Cl)c2)cc1,0.184µM,–,?,–,–,–
N#CC1CC(c2ccc([N+](=O)[O-])cc2)=NN1c1ccc([N+](=O)[O-])cc1 (centres undefined),6.5µM,?,?,–,–,–
Cc1nn(-c2ccc(Cl)cc2)c(=O)c2ccccc12,–,–,–,–,–,–
COc1cccc(-c2cc(C(F)(F)F)n3ncc(S(=O)(=O)c4ccccc4)c3n2)c1,7.31µM,–,8.2µM,–,–,–
O=S(=O)(c1ccccc1)n1nc(-c2ccco2)nc1NCc1ccccc1,·,–,·,–,·,·
CCOC(=O)C1CCCN(S(=O)(=O)c2ccc(N3CCCCS3(=O)=O)cc2)C1 (centres undefined),·,–,·,–,·,·
Cc1cccc(Nc2ncnc3ccc(Br)cc23)c1,–,–,–,–,-50.8,–
COc1ccccc1C(=O)NNS(=O)(=O)c1ccc(F)cc1,–,–,–,–,–,–
CCn1c(SCC(=O)Nc2oc(-c3ccccc3)c(-c3ccccc3)c2C#N)nnc1-c1ccncc1,23µM,–,–,–,–,–
CCOc1ccc(CCNC(=O)Cc2ccc(NC(=O)N3CCSc4ncccc43)cc2)cc1,·,–,·,–,·,·
O=C(NNc1c2ccccc2nc2ccccc12)c1ccc(O)cc1O,–,–,–,–,-51,–
Clc1ccc(C2=C3CCCCn4c(-c5ccccc5)c[n+](c43)C2)cc1,?,–,–,–,–,–

# High-throughput results from PubChem.
